# Laboratory results reported in the supplement of paper PMC8728848.
# About 410 targets per protein were measured; listed, in parts, are those with the strongest signals and a random draw of the rest.
# B1: HBHA-Rv (Mycobacterium tuberculosum), P0A5P6 (protein)
# chain: MAENSNIDDIKAPLLAALGAADLALATVNELITNLRERAEETRTDTRSRVEESRARLTKLQEDLPEQLTELREKFTAEELRKAAEGYLEAATSRYNELVERGEAALERLRSQQSFEEVSARAEGYVDQAVELTQEALGTVASQTRAVGERAAKLVGIELPKKAAPAKKAAPAKKAAPAKKAAAKKAPAKKAAAKKVTQK
# What was measured:
# Test in all cases: glycan array binding signal (z-score within array); higher = stronger binding
# Conditions in all cases: glycan notation: IUPAC condensed, linker removed
# Gal3S6S(b1-4)GlcNAc6S = target: Gal3S6S(b1-4)GlcNAc6S
# Outline: (§1)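 Negative Z-scores can be read as non-binding. The Z-score is calculated within each array and then averaged across arrays of one protein sequence at different concentrations or buffers and across linkers. Arrays, 3228 in all, were curated from the Consortium for Functional Glycomics database and kept only where the protein sequence was available.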
# Gal6S(b1-4)Glc = target: Gal6S(b1-4)Glc
# Outline: as §1
# Gal6S(b1-4)GlcNAc6S = target: Gal6S(b1-4)GlcNAc6S
# Outline: as §1
# Glc(b1-6)Glc = target: Glc(b1-6)Glc
# Outline: as §1
# [1] = target: GlcNAc(b1-2)[GlcNAc(b1-6)]Man(a1-6)[GlcNAc(b1-4)][GlcNAc(b1-2)Man(a1-3)]Man(b1-4)GlcNAc(b1-4)GlcNAc
# Outline: as §1
# [2] = target: GlcNAc(b1-3)Gal(b1-4)GlcNAc(b1-2)Man(a1-3)[GlcNAc(b1-3)Gal(b1-4)GlcNAc(b1-2)Man(a1-6)]Man(b1-4)GlcNAc(b1-4)GlcNAc
# Outline: as §1
# [3] = target: GlcNAc(b1-3)Gal(b1-4)GlcNAc(b1-2)Man(a1-3)[GlcNAc(b1-3)Gal(b1-4)GlcNAc(b1-2)Man(a1-6)]Man(b1-4)GlcNAc(b1-4)[Fuc(a1-6)]GlcNAc
# Outline: as §1
# [4] = target: GlcNAc(b1-3)Gal(b1-4)GlcNAc(b1-3)Gal(b1-4)GlcNAc(b1-3)Gal(b1-4)GlcNAc(b1-2)Man(a1-3)[GlcNAc(b1-3)Gal(b1-4)GlcNAc(b1-3)Gal(b1-4)GlcNAc(b1-3)Gal(b1-4)GlcNAc(b1-2)Man(a1-6)]Man(b1-4)GlcNAc(b1-4)[Fuc(a1-6)]GlcNAc
# Outline: as §1
# [5] = target: GlcNAc(b1-3)Gal(b1-4)GlcNAc(b1-3)Gal(b1-4)GlcNAc(b1-3)Gal(b1-4)GlcNAc(b1-2)[GlcNAc(b1-3)Gal(b1-4)GlcNAc(b1-3)Gal(b1-4)GlcNAc(b1-3)Gal(b1-4)GlcNAc(b1-6)]Man(a1-6)[GlcNAc(b1-3)Gal(b1-4)GlcNAc(b1-3)Gal(b1-4)GlcNAc(b1-3)Gal(b1-4)GlcNAc(b1-2)Man(a1-3)]Man(b1-4)GlcNAc(b1-4)[Fuc(a1-6)]GlcNAc
# Outline: as §1
# GlcNAc(b1-4)GlcNAc = target: GlcNAc(b1-4)GlcNAc
# Outline: as §1
# [6] = target: GlcNAc(b1-4)GlcNAc(b1-4)GlcNAc(b1-4)GlcNAc(b1-4)GlcNAc
# Outline: as §1
# [7] = target: GlcNAc(b1-4)GlcNAc(b1-4)GlcNAc(b1-4)GlcNAc(b1-4)GlcNAc(b1-4)GlcNAc
# Outline: as §1
# [8] = target: Kdn(a2-3)Gal(b1-4)[Fuc(a1-3)]GlcNAc
# Outline: as §1
# [9] = target: Man(a1-2)Man(a1-3)[Man(a1-2)Man(a1-6)]Man(a1-6)[Man(a1-2)Man(a1-2)Man(a1-3)]Man(b1-4)GlcNAc(b1-4)GlcNAc
# Outline: as §1
# [10] = target: Man(a1-2)Man(a1-6)[Man(a1-3)]Man(a1-6)[Man(a1-2)Man(a1-2)Man(a1-3)]Man(b1-4)GlcNAc(b1-4)GlcNAc
# Outline: as §1
# [11] = target: Neu5Ac(a2-3)Gal(b1-3)GalNAc
# Outline: as §1
# [12] = target: Neu5Ac(a2-3)Gal(b1-3)GlcNAc(b1-2)Man(a1-3)[Neu5Ac(a2-3)Gal(b1-3)GlcNAc(b1-2)Man(a1-6)]Man(b1-4)GlcNAc(b1-4)GlcNAc
# Outline: as §1
# [13] = target: Neu5Ac(a2-3)Gal(b1-4)GlcNAc(b1-2)Man
# Outline: as §1
# [14] = target: Neu5Ac(a2-3)Gal(b1-4)GlcNAc(b1-2)Man(a1-3)[Neu5Ac(a2-3)Gal(b1-4)GlcNAc(b1-2)Man(a1-6)]Man(b1-4)GlcNAc(b1-4)[Fuc(a1-6)]GlcNAc
# Outline: as §1
# [15] = target: Neu5Ac(a2-3)Gal(b1-4)GlcNAc(b1-3)Gal(b1-4)GlcNAc(b1-2)Man(a1-3)[Neu5Ac(a2-3)Gal(b1-4)GlcNAc(b1-3)Gal(b1-4)GlcNAc(b1-2)Man(a1-6)]Man(b1-4)GlcNAc(b1-4)GlcNAc
# Outline: as §1
# [16] = target: Neu5Ac(a2-3)Gal(b1-4)GlcNAc(b1-6)[Gal(b1-3)]GalNAc
# Outline: as §1
# [17] = target: Neu5Ac(a2-3)Gal(b1-4)[Fuc(a1-3)]GlcNAc
# Outline: as §1
# [18] = target: Neu5Ac(a2-3)Gal6S(b1-4)[Fuc(a1-3)]GlcNAc
# Outline: as §1
# [19] = target: Neu5Ac(a2-6)Gal(b1-4)GlcNAc(b1-2)Man(a1-3)[Gal(b1-4)GlcNAc(b1-2)Man(a1-6)]Man(b1-4)GlcNAc(b1-4)GlcNAc
# Outline: as §1
# [20] = target: Neu5Ac(a2-6)Gal(b1-4)GlcNAc(b1-2)Man(a1-3)[Neu5Ac(a2-3)Gal(b1-4)GlcNAc(b1-2)Man(a1-6)]Man(b1-4)GlcNAc(b1-4)GlcNAc
# Outline: as §1
# [21] = target: Neu5Ac(a2-6)Gal(b1-4)GlcNAc(b1-2)Man(a1-6)[Man(a1-3)]Man(b1-4)GlcNAc(b1-4)GlcNAc
# Outline: as §1
# [22] = target: Neu5Ac(a2-6)Gal(b1-4)GlcNAc(b1-3)Gal(b1-4)GlcNAc(b1-3)GalNAc
# Outline: as §1
# [23] = target: Neu5Ac(a2-8)Neu5Ac(a2-3)[Gal(b1-3)GalNAc(b1-4)]Gal(b1-4)Glc
# Outline: as §1
binder,measurement,setting,value
B1,glycan array binding signal (z-score),Gal3S6S(b1-4)GlcNAc6S,1.29
same,glycan array binding signal (z-score),Gal6S(b1-4)Glc,1.36
same,glycan array binding signal (z-score),Gal6S(b1-4)GlcNAc6S,0.203
same,glycan array binding signal (z-score),Glc(b1-6)Glc,0.495
same,glycan array binding signal (z-score),[1],-0.415
same,glycan array binding signal (z-score),[2],-0.423
same,glycan array binding signal (z-score),[3],-0.332
same,glycan array binding signal (z-score),[4],-0.455
same,glycan array binding signal (z-score),[5],-0.347
same,glycan array binding signal (z-score),GlcNAc(b1-4)GlcNAc,-0.292
same,glycan array binding signal (z-score),[6],4.22
same,glycan array binding signal (z-score),[7],3.44
same,glycan array binding signal (z-score),[8],-0.371
same,glycan array binding signal (z-score),[9],-0.264
same,glycan array binding signal (z-score),[10],1.09
same,glycan array binding signal (z-score),[11],1.62
same,glycan array binding signal (z-score),[12],-0.163
same,glycan array binding signal (z-score),[13],-0.023
same,glycan array binding signal (z-score),[14],-0.174
same,glycan array binding signal (z-score),[15],-0.297
same,glycan array binding signal (z-score),[16],-0.331
same,glycan array binding signal (z-score),[17],-0.199
same,glycan array binding signal (z-score),[18],0.273
same,glycan array binding signal (z-score),[19],-0.354
same,glycan array binding signal (z-score),[20],-0.42
same,glycan array binding signal (z-score),[21],-0.302
same,glycan array binding signal (z-score),[22],-0.379
same,glycan array binding signal (z-score),[23],1.55
